Source: PubChem (several laboratories)
Shown are actives, neighbours in structure and some others; about 2.5% of the full set was active somewhere.
GAA850 FXN act = increases GAA850 frataxin promoter reporter activity; HEK293 lucGAA850 FXN promoter luciferase reporter, 24 h; percent of 10 µM SAHA response; activation, % at 6 µM; actives 0.56% (n = 360,000);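 active = activation above the average of all compounds screened plus 3 SD, cutoff fixed separately per campaign, cut at about 7.5% in these data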;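 note: 0% = DMSO wells and 100% = 10 µM SAHA wells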
EWS-Fli inh = EWS/Fli transcriptional activity inhibition. A673 NR0B1-luciferase reporter, viability-normalised. inhibition, % at 12.6 µM. actives 0.67% (n = 350,000);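 active = mean inhibition of at least 50% after viability correction, with every replicate also passing that limit; inconclusive = mean reaches 50% but only one of two replicates passes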;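 note: firefly luciferase signal divided by Alamar Blue viability fluorescence both relative to DMSO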
Env fusion inh = HIV envelope-mediated fusion inhibition; actives 1.1% (n = 360,000); HeLa-JRFL Env/CEM21 cell fusion, luciferase; inhibition, % at 12.3 µM;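 active = mean replicate inhibition score of at least 50 and every replicate individually at or above 50; inconclusive = only one of the two criteria met; inactive = mean below 50 and not all replicates reaching 50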;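 note: 0% = plate neutral controls and 100% = maraviroc near 300 nM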
CFTR F508del cor = CFTR F508del correction in bronchial cells | activity (quench increase), % at 7.58 µM | actives 0.36% (n = 350,000) | CFBE cells, YFP halide quenching; stimulated with forskolin plus potentiator P3; % fluorescence drop versus neutral controls | AID 720511;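 active = mean added fluorescence quench of at least 8% versus neutral control, with both replicates also reaching 8%; inconclusive = only one of the mean or replicate conditions met; inactive = mean below 8% and not both replicates reaching 8%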;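 note: cells transiently co-express mutant CFTR-F508del with the halide-sensitive YFP; corrector assay measuring rescue of mutant channel to the surface after 24 h compound exposure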
PAX8 inh HTS = PAX8 transcriptional activity inhibition; RMG-I TPO-luciferase reporter, SteadyGlo, 24 h; inhibition, % at 12.6 µM; actives 1.2% (n = 360,000); AID 652154;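 active = mean replicate inhibition at least 60% with every replicate also reaching 60%; inconclusive = only one of the two criteria is met; inactive = mean below 60% and not all replicates reaching 60%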;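 note: luciferase light reporting Pax8 driven TPO promoter activity; plate controls were median of neutral control wells for no effect and mitoxantrone controls for full effect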
* marks the source's active call; other numbers are inactive results; ? = inconclusive; . = no result shown; ! = a repeat was not active; [ ] = dose if it differs, or a comment.

SMILES | GAA850 FXN act | EWS-Fli inh | Env fusion inh | CFTR F508del cor | PAX8 inh HTS
CCCC#Cc1ccc([C@H]2[C@@H](CO)N(C(=O)C3CCCCC3)[C@H]2C#N)cc1 | . | 2.4 | 11.9[16.7 µM] | -0.8 | 84.1*
C=CCn1c(SCC(=O)NCc2ccco2)nc2sc3c(c2c1=O)CCC3 | 2.2 | . | 65.1* | . | -16.9
Cc1ccc(-c2noc(CCC(=O)NCC3CCCO3)n2)cc1 (stereo not drawn) | 1.2 | . | -50.0 | . | .
CCNC(=S)NNC(=O)CC(C)C | -0.5 | 3.5 | -4.2 | 9.5* | 8.1
C[C@H](CO)N1C[C@H](C)[C@H](CN(C)Cc2ccc(C(=O)O)cc2)Oc2ccc(NC(=O)Nc3ccc4c(c3)OCO4)cc2C1=O | . | -15.3 | . | 0.1 | .
Cc1ccc(S(=O)(=O)N(C)C[C@@H]2Oc3ccc(NC(=O)Cn4cnnn4)cc3CC(=O)N([C@H](C)CO)C[C@@H]2C)cc1 | . | -11.9 | 88.7*[16.7 µM] | -1.0 | -6.1
Cc1ccccc1S(=O)(=O)NC(=O)C1(C)CCN1C(=O)CCc1ccc(Cl)cc1Cl (stereo not drawn) | 0.6 | -1.4 | 71.0* | 4.1 | 8.7
CSCCC(NS(=O)(=O)c1ccc2c(c1)oc(=O)n2C)C(=O)NC1CCC(C)CC1 (stereo not drawn) | 0.3 | -3.1 | 60.0* | 2.2 | 14.4
CCc1ccc(NC(=O)CSCc2nc(N)nc(Nc3ccccc3CC)n2)cc1 | 4.9 | . | 61.2* | . | 11.8
CCCC#Cc1ccc2c(c1)O[C@@H](CN(C)C(=O)Nc1ccc(OC)cc1)[C@@H](C)CN([C@@H](C)CO)S2(=O)=O | . | 12.5 | -8.6[16.7 µM] | 0.6 | .
CCOc1ccc(NC(=S)NCCCN2CCN(C3CCCCC3)CC2)cc1 | 1.6 | 11.5 | . | 1.4 | 37.3
N#Cc1cccc(-c2ccc(C3[C@@H]4CN(C(=O)C5CC5)C[C@H]3N4)cc2)c1 (stereo partly drawn) | . | -2.9 | . | -4.4 | 98.0*!
O=C(CSCc1nc2ccccc2[nH]1)Nc1ccc2ccccc2c1 | 3.8 | . | 70.6* | . | .
COc1cc(C=C2C(=O)C=CC2=O)ccc1O | . | 46.3 | -190.3 | -3.2 | 106.0*
O=C(Nc1ccccc1)N1CCCCN2[C@H](C1)[C@@H](c1ccc(C3=CCCCC3)cc1)[C@@H]2CO | . | -11.1 | . | 1.0 | 17.6
C[C@H](CO)N1C[C@H](C)[C@@H](CN(C)Cc2ccccc2)Oc2cc(-c3ccccc3)ccc2S1(=O)=O | . | 18.5 | 46.3[16.7 µM] | 2.8 | .
C[C@@H]1CN([C@@H](C)CO)C(=O)c2cc(NC(=O)CCN3CCOCC3)ccc2O[C@H]1CN(C)Cc1ccncc1 | . | . | -5.0[16.7 µM] | 0.1 | -0.6
O=C(N[C@H](c1cccc(Br)c1)[C@@H]1CCCC=C1c1ccccc1)C(F)(F)F | . | 3.5 | 67.0* | 1.4 | 4.1
CC(=C/c1ccccc1)/C=N/NC(=O)c1ccc2nc[nH]c2c1 | 3.6 | . | . | . | -30.5
COc1ccc(S(=O)(=O)N(C)C[C@@H]2OCCCC[C@H](C)Oc3ccc(NS(=O)(=O)c4ccc(C)cc4)cc3C(=O)N([C@@H](C)CO)C[C@@H]2C)cc1 | . | 11.8 | 32.0[16.7 µM] | 0.4 | 41.9
CCCCCN(C(=O)CCc1cn(CCCCC)c2ccccc12)c1ccc(Oc2cccnc2)cc1 | . | 15.2 | 57.9* | -1.4 | -2.0
Cc1cccc(S(=O)(=O)N2CC[C@@H]3[C@@H](CO)N(C)c4ccc(-c5ccccc5F)cc4[C@@H]32)c1 | . | 8.8 | . | 4.2 | 2.5
O=C(C[C@@H]1C[C@H]2c3cc(NC(=O)C4CCC4)ccc3O[C@H]2[C@@H](CO)O1)NCc1ccncc1 | . | -6.0 | 2.6[16.7 µM] | 0.0 | -5.1
CC(=O)O[C@H]1[C@@H](O)[C@H](O)[C@H](Oc2c(O)c(C)c3c4c2[C@@H](C)CC[C@@H]4[C@@H](C)C[C@H]3C=C(C)C)O[C@H]1C | 1.1 | 17.0 | -9.3 | 1.0 | 64.3*
Cc1noc(C)c1NC(=O)N(C)C[C@@H]1Oc2c(NS(C)(=O)=O)cccc2C(=O)N([C@@H](C)CO)C[C@@H]1C | . | -6.2 | 5.7[16.7 µM] | 0.5 | .
SMILES | GAA850 FXN act | EWS-Fli inh | Env fusion inh | CFTR F508del cor | PAX8 inh HTS
COc1ccc(C2=Nn3c(nnc3-c3ccccc3C(F)(F)F)SC2)cc1OC1CCOC1 (stereo not drawn) | 0.2 | 32.2 | -20.9 | 7.1 | 23.2
C[C@@H]1CN([C@@H](C)CO)C(=O)c2cc(NC(=O)Nc3ccc(C(F)(F)F)cc3)ccc2O[C@@H](C)CCCCO[C@H]1CN(C)Cc1ccncc1 | . | 14.0 | 3.4[16.7 µM] | 2.0 | 86.3*
CC12CC3CC(C)(C1)CC(C(=O)NCc1ccncc1)(C3)C2 | 7.0 | 0.2 | 100.8* | -3.1 | -4.2
COc1ccc([Si](C)(C)[C@@H]2[C@@H](CCO)O[C@]3(C(=O)N(Cc4ccccc4)c4ccc(N5CCCCC5=O)cc43)[C@H]2C)cc1 | . | 10.6 | 10.6[16.7 µM] | 7.3 | 34.6
O=C(Cc1ccccc1)N1CC(=O)N2[C@@H](CO)[C@@H](c3ccc(C#Cc4ccccc4)cc3)[C@@H]2C1 | . | . | . | 2.4 | .
Cc1ccc(-c2nc(CSCC(=O)N3CCN(c4ccccn4)CC3)c(C)o2)cc1 | -0.7 | 21.4 | 57.1* | 1.7 | 45.0
NC(=O)c1sc2nc3c(c(-c4cccs4)c2c1N)CCCCC3 | -8.0 | . | 126.3* | . | .
C[C@@H]1CN([C@@H](C)CO)C(=O)c2cc(NS(=O)(=O)c3cn(C)cn3)ccc2O[C@@H](C)CCCCO[C@H]1CN(C)Cc1ccc(C(=O)O)cc1 | . | 4.4 | . | -0.1 | -10.0
CCOC(=O)c1c(NC(=O)CC)sc(C(=O)N2CCCCC2)c1C | 2.9 | . | . | . | .
COc1cccc(C(=O)c2cc3cc(Cl)ccc3[nH]2)c1 | 2.5 | -92.5 | -24.6 | 0.8 | -79.0
COc1ccc(NC(=O)Nc2ccc3c(c2)C(=O)N([C@H](C)CO)C[C@H](C)[C@H](CN(C)Cc2ccc(Cl)c(Cl)c2)OCCCC[C@H](C)O3)cc1 | . | 1.0 | 91.0*[16.7 µM] | -1.6 | 30.5
CC(C)NC(=O)N(C)C[C@@H]1Oc2c(NS(C)(=O)=O)cccc2C(=O)N([C@H](C)CO)C[C@H]1C | . | -0.9 | -11.7[16.7 µM] | -2.3 | -0.7
CCCN1[C@H](CO)[C@H](c2ccc(C#Cc3ccccc3)cc2)[C@@H]1CNC1CCCC1 | . | . | . | 0.6 | .
C[C@H](CO)N1C[C@H](C)[C@@H](CN(C)S(=O)(=O)c2ccc(F)cc2)OCCCC[C@H](C)Oc2ccc(NS(=O)(=O)c3ccc(F)cc3)cc2C1=O | . | 7.5 | -19.3[16.7 µM] | -1.8 | 33.3
CCc1ccc2c(c1)NC(=O)C2(C)Cc1ccc(F)cc1 (stereo not drawn) | 3.4 | -3.7 | -13.2 | -1.1 | -12.5
COc1ccc(CN(C)C[C@H]2OCCCC[C@@H](C)Oc3ccc(NC(=O)Nc4cccc5ccccc45)cc3C(=O)N([C@H](C)CO)C[C@H]2C)cc1 | . | 71.8* | -12.2[16.7 µM] | -3.1 | 21.9
COc1ccc(NC(=O)Nc2ccc3c(c2)C(=O)N([C@H](C)CO)C[C@H](C)[C@@H](CN(C)Cc2ccc(Cl)c(Cl)c2)OCCCC[C@@H](C)O3)cc1 | -3.4 | 0.8 | 5.9 | 0.7 | 74.3*!
COc1cccc(NC(=O)N2C[C@@H](O)COC[C@@H]3O[C@H](CC(=O)N(C)C)CC[C@H]32)c1 | . | -8.5 | -4.3[16.7 µM] | 1.5 | 10.5
COc1ccc(NC(=O)N2CCCCN3[C@@H](CO)[C@@H](c4ccc(C5=CCCC5)cc4)[C@@H]3C2)cc1 | . | 4.3 | . | -3.8 | 81.8*
O=C(Nc1cc(F)ccc1F)N1CC(=O)N2[C@@H](CO)[C@H](c3ccc(C#CC4CCCCC4)cc3)[C@@H]2C1 | . | -10.3 | . | 9.9* | 11.6
O=C(CCCCn1c(=O)[nH]c2ccccc2c1=O)N1CCN(c2cccc(C(F)(F)F)c2)CC1 | 2.5 | . | 83.3* | . | 24.1
Cc1ccc(NC(=O)C2CCCN(S(=O)(=O)c3cccc4nonc34)C2)cc1 (stereo not drawn) | -1.3 | 4.6 | 12.1 | 1.3 | -3.9
NS(=O)(=O)c1ccc(S(=O)(=O)N(CCc2ccccc2)Cc2ccccn2)cc1 | -0.9 | -0.8 | 13.7 | 8.4* | -1.6
Cc1cc(C)c(S(=O)(=O)N2CCCCC2)cc1N(C)S(=O)(=O)c1ccc(Cl)cc1 | 2.7 | . | 95.4* | . | 22.6
